The values that follow come from PubChem BioAssay (Tox21).

The structures appear in SMILES notation. Results filed as inconclusive are left out. Values without a mark were called inactive. Active and inactive are the calls of the source. The call rests on the fitted dose curve; in most records, active means well fitted cell-killing curve with a large enough effect in the repeat runs; inconclusive means weak or mixed curves, or effect the other way; inactive means flat fitted curve, though single readings scatter.
On the % scale 0 is the no-effect control and ±100 the full control effect.

This assay in a line: cAMP Responsive Elements (CRE) small molecule antagonists, cell-based qHTS assay: qHTS cell viability counter screen (AID 2060913). Further: nearly all actives have a fitted effect of over 40% in size. The settings on record: CRE-bla HEK293T viability, CellTiter-Glo luminescence, 5 h; series mostly up to 92.4 µM; viability change, negative = cytotoxic: at the top concentration. The method, boiled down:
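Cytotoxicity read in the same wells as the CRE-bla HEK293T antagonist assay: after 3 h compound with 0.25 uM NKH477 final and 2 h beta-lactamase substrate, CellTiter-Glo luminescence measured.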
(In general: Quantitative high-throughput screening tests each substance at several concentrations.)
Take `COc1ccc(N)c(C)c1`: the Potency result is “inactive”.

Regarding `CC(CN1CC(=O)NC(=O)C1)N1CC(=O)NC(=O)C1` (stereo unspecified), the “viability change, negative = cytotoxic” value is -1.02%.

In the case of `CCCCCCCC1CCCC1=O` (stereo unspecified), the “viability change, negative = cytotoxic” value was 0.877%.

Turning to `CC(C)NCC(O)COc1ccc(COCCOC(C)C)cc1` (stereo unspecified), the “viability change, negative = cytotoxic” value was -2.12% [at 42.5 µM].

For `O=C1CCc2ccc(OCCCCN3CCN(c4cccc(Cl)c4Cl)CC3)cc2N1`, the “viability change, negative = cytotoxic” value is -15.3% [at 42.5 µM].

With `C=CC(=O)N1CCOCC1`, the “viability change, negative = cytotoxic” value was -5.76%.

Consider `CC(S)C(C)S` (stereo unspecified), for which the “viability change, negative = cytotoxic” value is -3.16%.

`CN(C)c1ccc(O)c2c1C[C@H]1C[C@H]3[C@H](N(C)C)C(=O)C(C(N)=O)=C(O)[C@@]3(O)C(=O)C1=C2O`: the Potency entry was “inactive”.

Take `Cc1cc(C)c(C)c(C)c1`: the “viability change, negative = cytotoxic” value was 0.653%.

As for `CCCCCCCCCCCBr`, the “viability change, negative = cytotoxic” value is 4.23% [at 42.5 µM].

`CNCc1ccc(NC(=O)c2c[nH]c3c2C(=O)CCC3)cc1`: the “viability change, negative = cytotoxic” value is -0.0665%.

`Cc1ccc2c(ccc3ccccc32)c1`: the “viability change, negative = cytotoxic” value is 5.35%.

For `Nc1nc2ncc(CNc3ccc(C(=O)N[C@@H](CCC(=O)O)C(=O)O)cc3)nc2c(=O)[nH]1`, the Potency entry is “inactive”.

Take `C=CC(=O)O`: the “viability change, negative = cytotoxic” value is -6.4% [at 42.5 µM].

`CCOCCOC(=O)/C=C/c1ccc(OC)cc1`: the “viability change, negative = cytotoxic” value was 3% [at 42.5 µM].

As to `CN(C)CCCO[C@@H]1[C@H]2OC(C)(C)O[C@H]2O[C@@H]1C(O)CO` (stereo partly specified), the “viability change, negative = cytotoxic” value is 3.05% [at 42.5 µM].

With `C=CCOCC(CC)(CO)COCC=C`, the “viability change, negative = cytotoxic” value is 0.0609%.

With `Cc1cc(NC(=O)C(=O)O)cc(C)c1Oc1ccc(O)c2c1CCC2`, the “viability change, negative = cytotoxic” value was 2.01%.

For the compound `N=C(N)c1ccc(OCCCCCOc2ccc(C(=N)N)cc2)cc1`, the Potency entry was “inactive”.

In the case of `CCCCNc1ccc(C(=O)OCCN(CC)CC)cc1`, the “viability change, negative = cytotoxic” value is 0.65% [at 42.5 µM].

Take `NC[C@H]1O[C@H](O[C@H]2[C@H](O)[C@@H](O[C@H]3O[C@H](CO)[C@@H](O)[C@H](N)[C@H]3O)[C@H](N)C[C@@H]2N)[C@H](O)[C@@H](O)[C@@H]1O`: the viability change, negative = cytotoxic was -0.639% [at 8.39 µM].
